In the supplement of paper PMC10849652:
Of roughly 8,800 targets only a part is listed; those with a hit were picked by preference. About 0.5% of all pairs of compound and target were hits.

compound: NC(=O)c1cnc(N[C@@H]2CCCC[C@@H]2N)nc1Nc1cccc(-n2nccn2)c1; experiment: log2 fold change, soluble protein after heating vs DMSO (PISA); higher = thermal stabilisation; K562 lysate, 10 uM; active = over 0.2 and 3.5 SD of the protein, either way, in both replicates (recomputed)
How it was run: (§1)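 A 30 min treatment with 10 μM compound was applied to crude K562 extract at 1 mg/mL protein in PBS pH 7.4 with 1 mM MgCl2. Heating for 3 min spanned 48°C-58°C, after which aliquots were pooled, adjusted to 0.5% NP-40 at 4°C and spun at 21,000xg for 90 min. TMTpro 16plex LC-MS/MS of the supernatant, with channel sums equalised, gave values recorded as log-two fold change in thermal stability against solvent controls, from duplicates.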

UniProt Q92621, sequence (Q92621 whole entry, looked up): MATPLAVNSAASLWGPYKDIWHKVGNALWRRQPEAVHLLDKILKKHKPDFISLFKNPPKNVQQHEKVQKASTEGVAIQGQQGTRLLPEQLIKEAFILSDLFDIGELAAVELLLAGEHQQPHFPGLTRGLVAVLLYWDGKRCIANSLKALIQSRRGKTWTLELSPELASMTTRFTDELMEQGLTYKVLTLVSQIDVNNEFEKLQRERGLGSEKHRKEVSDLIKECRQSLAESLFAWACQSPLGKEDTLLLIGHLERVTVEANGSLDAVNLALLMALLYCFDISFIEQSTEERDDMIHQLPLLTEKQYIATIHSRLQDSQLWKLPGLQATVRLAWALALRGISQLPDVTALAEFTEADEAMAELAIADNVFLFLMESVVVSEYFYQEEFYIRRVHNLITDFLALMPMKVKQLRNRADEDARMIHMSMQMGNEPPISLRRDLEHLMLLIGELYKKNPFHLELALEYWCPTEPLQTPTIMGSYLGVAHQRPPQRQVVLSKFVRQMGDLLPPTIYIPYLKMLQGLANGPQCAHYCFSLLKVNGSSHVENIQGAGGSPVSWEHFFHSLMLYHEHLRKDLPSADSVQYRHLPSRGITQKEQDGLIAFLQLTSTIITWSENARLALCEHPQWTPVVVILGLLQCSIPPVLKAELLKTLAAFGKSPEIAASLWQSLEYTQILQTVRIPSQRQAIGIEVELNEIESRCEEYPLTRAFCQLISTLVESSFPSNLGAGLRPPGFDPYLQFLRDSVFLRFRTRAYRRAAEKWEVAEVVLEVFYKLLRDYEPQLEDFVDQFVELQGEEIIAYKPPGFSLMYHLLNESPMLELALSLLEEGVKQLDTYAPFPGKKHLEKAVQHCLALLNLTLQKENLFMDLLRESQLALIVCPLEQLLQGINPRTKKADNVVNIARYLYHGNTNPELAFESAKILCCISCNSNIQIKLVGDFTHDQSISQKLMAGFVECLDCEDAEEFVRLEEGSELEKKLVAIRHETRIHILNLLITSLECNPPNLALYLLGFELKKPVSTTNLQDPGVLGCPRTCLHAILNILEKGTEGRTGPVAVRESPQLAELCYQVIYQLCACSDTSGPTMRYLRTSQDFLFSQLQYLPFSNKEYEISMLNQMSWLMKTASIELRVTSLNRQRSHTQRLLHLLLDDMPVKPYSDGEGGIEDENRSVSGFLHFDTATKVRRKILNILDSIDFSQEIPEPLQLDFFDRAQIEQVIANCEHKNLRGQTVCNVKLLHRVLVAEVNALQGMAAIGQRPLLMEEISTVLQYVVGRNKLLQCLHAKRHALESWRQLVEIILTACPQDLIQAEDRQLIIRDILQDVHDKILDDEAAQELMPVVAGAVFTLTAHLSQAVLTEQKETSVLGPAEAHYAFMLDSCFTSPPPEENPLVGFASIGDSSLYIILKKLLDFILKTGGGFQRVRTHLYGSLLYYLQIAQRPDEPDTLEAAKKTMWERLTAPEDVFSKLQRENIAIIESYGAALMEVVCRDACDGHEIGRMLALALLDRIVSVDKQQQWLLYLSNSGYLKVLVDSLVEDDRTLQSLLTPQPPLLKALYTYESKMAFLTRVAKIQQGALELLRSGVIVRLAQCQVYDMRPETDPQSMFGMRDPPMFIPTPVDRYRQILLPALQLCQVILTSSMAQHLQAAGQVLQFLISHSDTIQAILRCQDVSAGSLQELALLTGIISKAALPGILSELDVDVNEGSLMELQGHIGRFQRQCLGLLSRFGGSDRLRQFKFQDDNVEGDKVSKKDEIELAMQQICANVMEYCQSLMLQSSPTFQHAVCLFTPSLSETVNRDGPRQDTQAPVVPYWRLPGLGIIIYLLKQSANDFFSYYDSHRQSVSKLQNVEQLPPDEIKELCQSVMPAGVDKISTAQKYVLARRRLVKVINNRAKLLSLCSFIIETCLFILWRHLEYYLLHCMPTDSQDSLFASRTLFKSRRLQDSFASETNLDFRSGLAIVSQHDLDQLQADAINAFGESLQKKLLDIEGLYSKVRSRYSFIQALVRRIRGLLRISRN
UniProt Q13423, sequence (Q13423 whole entry, looked up): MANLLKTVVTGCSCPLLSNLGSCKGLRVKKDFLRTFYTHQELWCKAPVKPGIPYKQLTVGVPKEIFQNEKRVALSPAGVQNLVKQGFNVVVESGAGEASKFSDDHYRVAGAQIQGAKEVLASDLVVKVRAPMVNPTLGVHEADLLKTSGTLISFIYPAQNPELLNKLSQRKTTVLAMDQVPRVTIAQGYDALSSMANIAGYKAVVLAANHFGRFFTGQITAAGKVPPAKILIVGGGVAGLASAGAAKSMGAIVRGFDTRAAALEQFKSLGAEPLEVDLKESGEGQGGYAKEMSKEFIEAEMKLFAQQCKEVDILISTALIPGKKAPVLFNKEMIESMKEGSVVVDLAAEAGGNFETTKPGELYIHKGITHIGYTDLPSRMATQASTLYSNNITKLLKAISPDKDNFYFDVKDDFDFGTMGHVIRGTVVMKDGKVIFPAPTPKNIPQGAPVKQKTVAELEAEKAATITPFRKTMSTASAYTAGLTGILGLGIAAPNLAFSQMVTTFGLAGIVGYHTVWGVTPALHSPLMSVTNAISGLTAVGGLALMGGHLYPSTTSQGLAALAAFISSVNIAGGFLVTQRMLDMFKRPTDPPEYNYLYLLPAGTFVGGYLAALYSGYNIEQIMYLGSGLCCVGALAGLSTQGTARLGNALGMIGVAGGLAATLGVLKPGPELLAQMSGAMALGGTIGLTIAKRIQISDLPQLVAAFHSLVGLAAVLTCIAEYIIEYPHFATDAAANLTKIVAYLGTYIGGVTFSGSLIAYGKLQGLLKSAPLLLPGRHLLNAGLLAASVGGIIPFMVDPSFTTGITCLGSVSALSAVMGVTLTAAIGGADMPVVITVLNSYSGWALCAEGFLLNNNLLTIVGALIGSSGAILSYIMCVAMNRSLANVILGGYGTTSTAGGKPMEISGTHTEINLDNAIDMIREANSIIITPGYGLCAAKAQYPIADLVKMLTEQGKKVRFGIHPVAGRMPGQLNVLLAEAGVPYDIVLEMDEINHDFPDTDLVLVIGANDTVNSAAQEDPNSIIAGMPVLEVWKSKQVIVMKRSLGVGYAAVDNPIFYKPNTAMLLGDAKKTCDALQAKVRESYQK
UniProt Q6N063, sequence (Q6N063 whole entry, looked up): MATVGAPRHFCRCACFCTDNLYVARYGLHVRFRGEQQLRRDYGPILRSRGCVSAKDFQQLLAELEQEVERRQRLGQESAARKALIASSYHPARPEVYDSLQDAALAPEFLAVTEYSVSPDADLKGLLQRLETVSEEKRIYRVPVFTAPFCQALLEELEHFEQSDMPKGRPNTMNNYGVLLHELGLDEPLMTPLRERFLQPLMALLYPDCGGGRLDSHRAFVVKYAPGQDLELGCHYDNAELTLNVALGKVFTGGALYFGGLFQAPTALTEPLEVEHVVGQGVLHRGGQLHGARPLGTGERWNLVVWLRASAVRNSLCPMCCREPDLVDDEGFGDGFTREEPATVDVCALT
UniProt P55160, sequence (P55160 whole entry, looked up): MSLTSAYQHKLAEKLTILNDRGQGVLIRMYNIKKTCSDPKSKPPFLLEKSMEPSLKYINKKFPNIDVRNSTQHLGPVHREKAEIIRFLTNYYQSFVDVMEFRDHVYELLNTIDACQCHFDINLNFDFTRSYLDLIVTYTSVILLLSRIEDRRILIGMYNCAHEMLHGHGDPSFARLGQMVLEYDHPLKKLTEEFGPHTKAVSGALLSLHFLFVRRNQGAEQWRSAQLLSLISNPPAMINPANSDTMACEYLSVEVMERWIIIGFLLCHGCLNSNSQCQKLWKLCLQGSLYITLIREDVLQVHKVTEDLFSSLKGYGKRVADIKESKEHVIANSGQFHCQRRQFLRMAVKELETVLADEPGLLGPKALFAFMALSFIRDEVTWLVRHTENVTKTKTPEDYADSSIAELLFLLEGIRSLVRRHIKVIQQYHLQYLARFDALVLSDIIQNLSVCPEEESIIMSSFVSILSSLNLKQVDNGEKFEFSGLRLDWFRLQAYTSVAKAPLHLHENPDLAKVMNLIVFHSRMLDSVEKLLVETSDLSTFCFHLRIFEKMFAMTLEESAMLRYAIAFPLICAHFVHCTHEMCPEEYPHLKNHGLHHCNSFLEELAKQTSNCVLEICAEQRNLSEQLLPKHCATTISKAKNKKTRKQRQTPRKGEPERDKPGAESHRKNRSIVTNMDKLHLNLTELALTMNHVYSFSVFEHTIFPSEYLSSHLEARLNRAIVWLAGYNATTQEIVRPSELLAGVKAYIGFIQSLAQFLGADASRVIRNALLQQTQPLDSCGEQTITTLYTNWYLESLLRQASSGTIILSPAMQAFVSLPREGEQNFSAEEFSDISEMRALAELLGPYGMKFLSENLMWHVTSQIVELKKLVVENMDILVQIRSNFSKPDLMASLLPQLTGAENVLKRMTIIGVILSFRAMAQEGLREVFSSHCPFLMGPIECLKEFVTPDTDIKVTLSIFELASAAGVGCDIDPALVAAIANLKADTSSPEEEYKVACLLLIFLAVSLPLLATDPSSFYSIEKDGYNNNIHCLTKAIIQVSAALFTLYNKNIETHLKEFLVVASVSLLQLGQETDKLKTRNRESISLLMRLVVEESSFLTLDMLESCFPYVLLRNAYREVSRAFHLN
UniProt Q9Y639, sequence (Q9Y639 whole entry, looked up): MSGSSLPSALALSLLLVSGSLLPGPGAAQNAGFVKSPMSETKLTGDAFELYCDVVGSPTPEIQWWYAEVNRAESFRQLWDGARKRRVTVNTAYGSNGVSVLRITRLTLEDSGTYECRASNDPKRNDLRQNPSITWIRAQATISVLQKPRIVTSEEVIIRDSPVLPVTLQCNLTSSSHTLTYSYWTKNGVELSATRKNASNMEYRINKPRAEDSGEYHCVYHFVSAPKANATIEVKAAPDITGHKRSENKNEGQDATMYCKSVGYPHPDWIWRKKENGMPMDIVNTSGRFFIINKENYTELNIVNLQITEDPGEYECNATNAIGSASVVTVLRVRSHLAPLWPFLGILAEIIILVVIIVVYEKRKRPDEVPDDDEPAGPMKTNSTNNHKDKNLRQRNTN

log2 fold change, inactive:
OGFOD2 (UniProt Q6N063) -0.017
MTA2 (UniProt O94776) -0.002
NDC1 (UniProt Q9BTX1) -0.01
OLA1 (UniProt Q9NTK5) -0.006
OCRL (UniProt Q01968) -0.012
NCAPG2 (UniProt Q86XI2) 0.045
NUP133 (UniProt Q8WUM0) 0.005
NCKAP1L (UniProt P55160) 0.017
MRPL53 (UniProt Q96EL3) -0.006
MRPS12 (UniProt O15235) 0.018
NDUFS1 isoform 2 (UniProt P28331) 0.003
NCOR2 (UniProt C9J0Q5) 0.025
NUP205 (UniProt Q92621) 0.047
MTOR (UniProt P42345) 0.017
NF1 (UniProt P21359) 0.016
ORC5 (UniProt O43913) 0.047
OSBP2 (UniProt Q969R2) 0.075
PANK2 (UniProt Q9BZ23) -0.005
MYCBP2 (UniProt O75592) 0.012
NPTN (UniProt Q9Y639) 0.004
NNT (UniProt Q13423) 0.002
OAT (UniProt P04181) 0.019
MTHFD1, A0A384N5Y3 0.008
NIPBL (UniProt Q6KC79) 0.003
NBEAL2 (UniProt Q6ZNJ1) 0.014
N4BP2 (UniProt Q86UW6) -0.018
NFKBIE (UniProt O00221) 0.061
MTA3 (UniProt Q9BTC8) 0.005
NFATC4 isoform 2 (UniProt Q14934) -0.017
NAA35 (UniProt Q5VZE5) -0.035
OPA1 isoform 2 (UniProt O60313) 0.016
NAA30 (UniProt Q147X3) -0.018
MYO1C (UniProt O00159) 0
NUF2 (UniProt Q9BZD4) 0.013
NCAPH (UniProt Q15003) 0.006

compound: NC1(c2ccc(-c3nc4ccn5c(=O)[nH]nc5c4cc3-c3ccccc3)cc2)CCC1; experiment: as above
How it was run: as §1

log2 fold change, inactive:
OGFOD2 (UniProt Q6N063) 0.049
MTA2 (UniProt O94776) 0.001
NDC1 (UniProt Q9BTX1) -0.028
OLA1 (UniProt Q9NTK5) 0.025
OCRL (UniProt Q01968) 0.024
NCAPG2 (UniProt Q86XI2) -0.031
NUP133 (UniProt Q8WUM0) -0.016
NCKAP1L (UniProt P55160) 0.023
MRPL53 (UniProt Q96EL3) 0.031
MRPS12 (UniProt O15235) 0.063
NDUFS1 isoform 2 (UniProt P28331) 0.006
NCOR2 (UniProt C9J0Q5) 0.022
NUP205 (UniProt Q92621) -0.012
MTOR (UniProt P42345) -0.033
NF1 (UniProt P21359) -0.016
ORC5 (UniProt O43913) -0.073
OSBP2 (UniProt Q969R2) 0.026
MYCBP2 (UniProt O75592) -0.013
NPTN (UniProt Q9Y639) 0.002
NNT (UniProt Q13423) 0.001
OAT (UniProt P04181) -0.018
MTHFD1, A0A384N5Y3 -0.017
NIPBL (UniProt Q6KC79) 0.018
NBEAL2 (UniProt Q6ZNJ1) 0.06
N4BP2 (UniProt Q86UW6) -0.048
NFKBIE (UniProt O00221) -0.024
MTA3 (UniProt Q9BTC8) -0.047
NAA35 (UniProt Q5VZE5) 0.016
OPA1 isoform 2 (UniProt O60313) -0.012
NAA30 (UniProt Q147X3) 0.041
MYO1C (UniProt O00159) -0.087
NUF2 (UniProt Q9BZD4) -0.014
NCAPH (UniProt Q15003) -0.017
